This is a sample that favours compounds with a hit; in the whole collection about 3.7% have one here.
BoNT-F LC inh = BoNT F light chain protease inhibition; hit rate 0.22% among 360,000; AID 588497; inhibition, % at 10 µM; Multiplex microsphere protease cleavage assay, flow cytometry; in the data active means inhibition above about 35%, passing the limit was not always enough; inconclusive means no clear call, values can overlap the other calls
Anthrax LF inh2 = inhibitors of Bacillus anthracis lethal factor protease. P15917. hit rate 0.12% among 360,000. AID 588501. inhibition, % at 10 µM. multiplex microsphere protease cleavage assay, LF
BoNT-A LC inh2 = inhibitors of Botulinum neurotoxin A light chain protease. inhibition, % at 10 µM. hit rate 0.17% among 360,000. multiplex microsphere protease substrate cleavage, flow cytometry
Autofluor counter = counter-screen for toxin protease inhibitors: compound fluorescence; compound autofluorescence counterscreen, microsphere flow cytometry; stronger effect = higher value; fluorescence intensity (test concentration not listed); hit rate 3.1% among 360,000; AID 624483; in the data active means fluorescence intensity above about 16000; inconclusive means no clear call, values can overlap the other calls
MazEF act = activators of E. coli MazEF toxin-antitoxin RNase. P0AE70. FAM/BHQ RNA-DNA oligo cleavage fluorescence, 5 h. activation, % at 20 µM. hit rate 0.32% among 350,000. AID 504720; in the data active means activation above about 50%
Target sequence (P0AE70 whole entry, looked up): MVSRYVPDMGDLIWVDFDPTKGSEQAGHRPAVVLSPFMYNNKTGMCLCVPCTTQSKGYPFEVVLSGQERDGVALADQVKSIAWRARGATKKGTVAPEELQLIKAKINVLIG
Large screens that a line does not name were inactive. Unless noted, no stated cut-off is given here; in the data, active means inhibition above about 30%; inconclusive means no clear call, values can overlap the other calls; inactive means below that.

COc1cc(/C=N/NC(=O)Cn2nc([N+](=O)[O-])cc2C)cc(Br)c1OCc1ccccc1	none
CCCCCCCCCCOC(=O)c1csc2nnsc12	BoNT-A LC inh2 inconclusive, Autofluor counter 20631
Cc1ccc(CNC(=O)C2CCCN(c3nc4ccccc4o3)C2)cc1 (stereo not drawn)	none
c1ccc(-c2ccc(-c3ccccc3)[nH]2)cc1	none
CC(C)C(=O)Nc1ccc(C(=O)NNC(=O)CCCOc2ccc(Cl)cc2Cl)cc1	BoNT-A LC inh2 inconclusive, Autofluor counter 24267
CC1CCCC(NC(=O)COC(=O)Cc2ccccc2)C1C (stereo not drawn)	Autofluor counter 17041
Cc1ccc(C(=O)Nc2nc(C(N)Cc3ccc(C(F)(F)F)cc3)cs2)cc1 (stereo not drawn)	none (no result: MazEF act)
COc1ccc(CNC(=O)Cc2c[nH]c3ccccc23)cc1OC	none
CCOC(=O)c1ccc(NC(=O)CSC2=NC(=O)C(CC)C(=O)N2)cc1 (stereo not drawn)	Autofluor counter 16464
O=C(NCCN1CCN(c2ccccc2)CC1)c1cccc(Br)c1	Autofluor counter 23925
C=CCc1cccc(CNc2c(C)n(C)n(-c3ccccc3)c2=O)c1O	Autofluor counter 16249
OC[C@@H]1CN(C2CCCC2)C[C@H](n2cnc3c(NC4CC4)ncnc32)O1	none (no result: MazEF act)
COc1ccc(C(=O)c2cnc(C(C)C)n2C)cc1	none
Cc1ccc2c(c1)N(CCC(=O)NCc1ccco1)C(=O)CO2	Autofluor counter 22695
Cc1scc(-c2n[nH]c(=S)n2C(C)c2ccccc2)c1C (stereo not drawn)	none
COc1ccc(OC)c(NC(=O)Nc2cccc(Cn3cccn3)c2)c1	Autofluor counter 21355
O=C(O)CCC(=O)Nc1ccc(Br)cn1	none
C=C(C)c1cccc(C(C)(C)NC(=O)NCc2ccc(OC)c(OC)c2)c1	Autofluor counter 23352
CCCCNC(=O)c1ccc(S(=O)(=O)c2ccc(Cl)cc2)c(NC(C)=O)c1	Autofluor counter 21746
COc1ccc(NC(=O)c2cccnc2Cl)c(S(=O)(=O)N2CCOCC2)c1	Autofluor counter 22564
CCC(=O)c1cn(Cc2ccccc2C#N)c2ccccc12	Autofluor counter 23775
CCCS(=O)(=O)Nc1cc(C(F)(F)F)ccc1OCCOC	Autofluor counter 24565
Cc1c(CCNC=O)cc(C)c2c3c(oc12)CCCC3	none
CCOC(=O)CSc1nc2cc(C(=O)NCc3ccco3)ccc2c(=O)n1C1CCCCC1	Autofluor counter 16581
O=C(C[C@H]1C(=O)N(Cc2ccccc2)C[C@@H]1Cc1ccccc1)Nc1ccc(Br)cc1	none
O=C(CC1SCCNC1=O)NCc1ccccc1 (stereo not drawn)	none
COc1ccccc1CNC(=O)CCN1C(=O)COc2ccc(C)cc21	BoNT-A LC inh2 inconclusive, Autofluor counter 21217
COc1ccc(Cl)cc1NC(=O)NC(C)c1ccncc1 (stereo not drawn)	Autofluor counter 17204
CCn1c(C)cc2c(c1=O)C(c1ccccc1)C(C(=O)OC)=C(N)O2 (stereo not drawn)	Autofluor counter 23918
Cc1ccc(S(=O)(=O)N2CCN(C(=O)N3CCOCC3)C2C)cc1 (stereo not drawn)	Autofluor counter 23303
CCOC(=O)c1ccc(NC(=O)C(CC)(CC)C(=O)OCC)cc1	Autofluor counter 18219
Cc1ccc(-c2cnc(N)n2C)cc1C	Autofluor counter 23519
CN1CCN(S(=O)(=O)c2ccc3c(c2)OCCO3)CC1	none
CCOC(=O)N1CCN(c2cc(=O)n(-c3ccc(OC)cc3)c(=O)[nH]2)CC1	none
CCOC(=O)C(=O)N(C)c1c(CC)nc2c(OCc3ccccc3OC)cccn12	none (no result: MazEF act)
COc1ccccc1NC(=O)C(=N\O)/C(C)=N/O	none
CCNC(=O)C1(C)CCCN(C(=O)c2nc(C)oc2C)C1 (stereo not drawn)	none (no result: MazEF act)
CN(C)c1ccc(C(=O)c2ccccc2)cc1	Autofluor counter 17206
CC(=O)c1ccc(S(=O)(=O)NCCC(=O)OCC(=O)N(Cc2ccccc2)C(C)(C)C)cc1	none
CN(C)c1ccc(C(=O)/C=C/c2ccccc2)cc1	MazEF act 459
Cc1c2cnn(CC(=O)NC3CCCC3)c(=O)c2c(C)n1Cc1ccccc1	none (no result: BoNT-F LC inh, Anthrax LF inh2, BoNT-A LC inh2, Autofluor counter)
O=C(O)CSc1nnc(-c2ccncc2)n1CCc1ccccc1	Autofluor counter 22072
CC1CC2(CC(C)(C(=O)CSc3nc4ccccc4s3)OC2=O)C(=O)O1 (stereo not drawn)	Autofluor counter 23789
CCOC(=O)c1ccc(NS(=O)(=O)c2cc(-c3nnnn3CC)ccc2OC)cc1	BoNT-A LC inh2 inconclusive, Autofluor counter 19076

Assay outcomes as filed in PubChem BioAssay.
